The list shows a part of the results. Inconclusive results are not listed. Active and inactive are the calls of the source. Calls follow the shape of the dose curve; as a rule, active = well fitted inhibition curve with a large enough effect; inconclusive = small, poorly fitted or top-dose-only effect; inactive = flat fitted curve, though single readings scatter.

Potency data for 2 molecules are collected here from PubChem BioAssay AID1671187 (National Center for Advancing Translational Sciences (NCATS), 2021).

Chain of Alanine aminotransferase 2 (Homo sapiens) (Q8TD30 whole entry, looked up): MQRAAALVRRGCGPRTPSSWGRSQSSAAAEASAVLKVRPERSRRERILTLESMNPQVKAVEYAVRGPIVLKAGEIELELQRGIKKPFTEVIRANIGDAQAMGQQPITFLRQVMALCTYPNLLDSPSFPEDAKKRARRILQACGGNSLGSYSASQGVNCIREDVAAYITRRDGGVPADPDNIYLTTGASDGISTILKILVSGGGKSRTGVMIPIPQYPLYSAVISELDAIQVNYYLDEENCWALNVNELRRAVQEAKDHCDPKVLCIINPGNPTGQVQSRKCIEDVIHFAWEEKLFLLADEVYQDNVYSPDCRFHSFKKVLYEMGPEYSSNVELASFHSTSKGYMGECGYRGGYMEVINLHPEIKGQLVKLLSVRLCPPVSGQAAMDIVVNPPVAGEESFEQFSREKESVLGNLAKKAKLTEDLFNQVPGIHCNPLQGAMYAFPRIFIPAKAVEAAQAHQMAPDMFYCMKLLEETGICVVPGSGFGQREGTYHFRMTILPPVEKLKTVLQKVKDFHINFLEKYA

This test addresses Alanine aminotransferase 2 (Homo sapiens) (UniProt Q8TD30). The experiment in a line: Confirmatory qHTS assay for inhibitors of Glutamate pyruvate transaminase 2 (GPT2). The settings on record: GPT2 enzyme, coupled Amplex Red pyruvate fluorescence. Here is the method:
Assay Provider: Zhenghe John Wang Ph.D. Case Western Reserve University, Cleveland OH Glutamate pyruvate transaminase 2 (GPT2) catalyzes the reversible transamination of glutamate and pyruvate to provide a-ketoglutarate and alanine. We have optimized an assay for GPT2 enzymatic activity that couples pyruvate formation to detection of fluorescence using an established pyruvate oxidase/horseradish peroxidase / Amplex Red system. Screening conditions were 250uM a-KG, 2mM L-alanine, and 0.006 ng/uL GPT2 in 4 uL of solution; 2 uL of Amplex reaction mix (outlined below) were added so that final concentrations of Amplex reagents in 6 uL were 0.2mM ThPP, 0.2U/mL PO, 1 U/mL HRP, and 15 uM Amplex.
NOTE: The volume of GPT2 in the system depended on the activity of it. The activity could be different in every batch. Batch testing the GPT2 activity was done prior to the assay. Full plate assay with automation as the following protocol: 1. Dispense 2ul of GPT2 enzyme (0.012 ng/ul) into columns 3-48, 2ul of GPT2 buffer (ddH2O with 110mM KCl, 10mM NaCl, 2mM MgCl2, 20mM HEPEs, 0.01% tween-20, 0.1% BSA, 5mM DTT ) into columns 1-2 as a positive control. 2. […] Read at Tecan: Excitation filter 560(10) nm, Emission filter 590 (10) nm Reagents preparation: 1. […]
In general terms: Quantitative high-throughput screening tests each substance at several concentrations.
`CNC(=O)c1ccccc1Nc1nc(Nc2ccc(N3CCOCC3)cc2OC)ncc1Cl`: the Potency was 1.72 µM (active).

On to `CN1CCOc2c(C(=O)NCCN3CCNC3=O)cc(Nc3cccnc3)cc21`, for which the Potency was 4.98 µM (active).
